Assay results: the supplement of paper PMC11417369
The full ranking holds about 25,000 sequences; the median of “ln(normalized median fluorescence intensity)” is about 9.7, and the highest 2% start at about 11. The list comes from a sample in which the highest values are over-represented; it also holds similar and randomly drawn sequences.

Each sequence was assayed on PfAP2-HC AP2 domain (GST-tagged) (assay: gcPBM binding intensity (ln(normalized median fluorescence intensity)); higher = stronger DNA binding).
Summary of the method: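 In this array assay, P. falciparum DNA-binding domains with a GST tag, expressed in E. coli, were applied for 1 h to primer-extended double-stranded 36-bp intergenic genomic probes and negative controls on an Agilent 4 × 180k array. Bound protein was visualised with Alexa488 anti-GST antibody at 488 nm. Binding intensity is the highest Masliner-normalised natural-log median intensity across replicate spots of either probe orientation.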

Sequence	gcPBM binding intensity (ln)
TCTCATAGTAAACACACACACACACCCACATATATA [CACACA_site5034]	10.6
TATTTATATTTATATACACACATACATATTTATATT [CACACA_site6535]	9.93
ATATGTACATATCTCATGCACTTAACAAAAAAAAAG [GTGCAC_site9898]	9.56
ATTTTATTTTTTAAAGGTACAGTTACAGCTTATATA [XGTACX_site7513]	9.51
ATTTTATGATATATTTGTACTTAACATTTGGATATA [XGTACX_site5888]	9.6
TTTTTTTTTTTTCTGTGTACATATATAATATATATA [XGTACX_site1592]	9.7
TACACAAGAAAATTCACACACACACCGATATATATA [CACACA_site6008]	10.7
GTTACACCAACAAACACACACACACCCACCCACAAA [CACACA_site2427]	10.6
TACGGTTGTTTATTTTGTACGTAAAAAATATATTAT [XGTACX_site8393]	9.7
TATATATATATATATGCATGTACATATATTTGTTAT [TGCATGCA_site379]	10.4
TTTTTATTTATTAATACACACACACCCACCCACAAA [CACACA_site7965]	10.4
GGACTTTATAAAAATGGTACACGCAATTCTATAATC [XGTACX_site6515]	9.61
ATATCATTAAAAGGATGTACATATGTGTATACAATA [XGTACX_site871]	9.84
AAAAATTTTTTTTCATTTGTTTTTATTCCGTAAAAA [CACACA_negctrl_site1217]	9.17
CATTTAACATAAATTAAACACACAATATAATACATT [CACACA_site8333]	9.73
CATACATACGGACACACACACATATATATATATATA [CACACA_site5598]	10.4
GGTGATAATAAGCATACACACACACCCAAAAAAAAA [CACACA_site8137]	10.2
TTTATTTATTAATACACACACACACCCAGACAAAAT [CACACA_site4292]	11.3
ATATATATTTATTTATGTACGAATAAATTTACGAAT [XGTACX_site5190]	9.51
CAAAAAAAATAAAACACACACACAAAAAAATAAAAA [CACACA_site466]	10.7
CTTATAATATTACGGGTGCTATAAATACATTATATT	9.72
